For part of these data: Potency and affinity values are given separately.

In one test the test system is Staphylococcus aureus. Kind of test: Antibacterial activity against Staphylococcus aureus MRSA ATCC 43300 (CO-ADD:GP_020); MIC in CAMBH media using NBS plates, by Resazurin F(560/590). It is filed as functional. The settings on record: Concentration 20 uM, ASSAY_TEST Inhibition of Bacterial Growth, detection method Resazurin, Fluorescence (ex560/em590), MEDIA CAMHB, plate type 384well, CORNING #3640, time 18 hr.

A further test concerns Acinetobacter baumannii. Put plainly: Antibacterial activity against Acinetobacter baumannii ATCC 19606 (CO-ADD:GN_034); MIC in CAMBH media using NBS plates, by Resazurin F(560/590). Format: functional. The conditions noted are these: Concentration 20 uM, ASSAY_TEST Inhibition of Bacterial Growth, detection method Resazurin, Fluorescence (ex560/em590), MEDIA CAMHB, plate type 384well, CORNING #3640, time 18 hr. A general note: The colour change of resazurin is a common sign of viable cells or microbes.

For the next test, the system named is Escherichia coli. Put plainly: Antibacterial activity against Escherichia coli ATCC 25922 (CO-ADD:GN_001); MIC in CAMBH media using NBS plates, by Resazurin F(560/590). It is filed as functional. The settings on record: Concentration 20 uM, ASSAY_TEST Inhibition of Bacterial Growth, detection method Resazurin, Fluorescence (ex560/em590), MEDIA CAMHB, plate type 384well, CORNING #3640, time 18 hr.

The subject of another test is Klebsiella pneumoniae. The settings on record: Concentration 20 uM; ASSAY_TEST Inhibition of Bacterial Growth; detection method Absorption (OD600); MEDIA CAMHB; plate type 384well; NBS; CORNING #3640; time 18 hr.
The next test has as its system Candida albicans. The settings on record: 20 µM.
A further test concerns Cryptococcus neoformans. The conditions noted are these: Concentration 20 uM; ASSAY_TEST Inhibition of Fungal Growth; detection method Resazurin; Absorption (OD600-OD570); plate type 384well; NBS; CORNING #3640.

`CCC(=Cc1ccc(CC)cn1)CC`: the Inhibition was 5.02% with Staphylococcus aureus; -14.68% in the test with Acinetobacter baumannii; 4.35% in the test on Escherichia coli; 10.54% with Klebsiella pneumoniae; 0.05% in the test on Candida albicans; -5.56% in the test with Cryptococcus neoformans.

Turning to `COc1ccc(-c2cc(-c3ccccc3)c(-c3ccccc3)nn2)cc1`, the Inhibition with Staphylococcus aureus was -3.16%; in the test with Acinetobacter baumannii, 8.32%; in the test on Escherichia coli, 6.8%; with Klebsiella pneumoniae, -1.34%; with Candida albicans it was 2.55%; in the test with Cryptococcus neoformans, -12.46%.

As for `Cc1ccc(C(=N)Nc2ccccc2)cc1`, the Inhibition with Staphylococcus aureus is 11.04%; in the test with Acinetobacter baumannii, 15.63%; with Escherichia coli it was 1.43%; in the test with Klebsiella pneumoniae, 18.31%; in the test on Candida albicans, 3.37%; with Cryptococcus neoformans it was -4.07%.

For `Cc1cc(N2CCN(C)CC2)n2nc(-c3ccc(Cl)cc3)nc2n1`, the Inhibition in the test on Staphylococcus aureus was 10.15%; in the test on Acinetobacter baumannii, 8.53%; in the test with Escherichia coli it was 12.12%; with Klebsiella pneumoniae it was 20.83%; in the test on Candida albicans, 5.91%; in the test with Cryptococcus neoformans, -6.75%.

Consider `COC(=O)Cc1[nH]c(S)nc1C(=O)OC`, for which the Inhibition is -11.54% in the test on Staphylococcus aureus; 1.23% with Acinetobacter baumannii; -12.23% in the test on Escherichia coli; 0.59% in the test on Klebsiella pneumoniae; 1.43% in the test with Candida albicans; 19.86% in the test on Cryptococcus neoformans.

Consider `FC(F)(F)c1cccc(-c2nc3nc(Cl)c(Cl)nc3[nH]2)c1`, for which the Inhibition in the test on Staphylococcus aureus was -14.72%; in the test on Acinetobacter baumannii, 9.89%; in the test on Escherichia coli it was 3.39%; in the test on Klebsiella pneumoniae, 6.13%; with Candida albicans, 4.41%; in the test with Cryptococcus neoformans, 33.54%.

Take `CCSc1nc(O)cc(O)n1`: the Inhibition with Staphylococcus aureus was 23.71%; with Acinetobacter baumannii, -7.74%; in the test with Escherichia coli it was 11.78%; in the test on Klebsiella pneumoniae, 13.65%; with Candida albicans, 4.28%; with Cryptococcus neoformans it was 3.85%.

For `Oc1ccccc1-c1nnco1` [FENADIAZOLE], the Inhibition in the test on Staphylococcus aureus was 4.3%; in the test on Acinetobacter baumannii, -3.75%; with Escherichia coli, 4.12%; in the test with Klebsiella pneumoniae, 8.02%; in the test on Candida albicans, 0.92%; in the test on Cryptococcus neoformans, -7.26%.

Regarding `Cn1c(N)c(/N=N/c2ccc(S(N)(=O)=O)cc2)c(=O)n(C)c1=O`, the Inhibition in the test with Staphylococcus aureus is 19.52%; with Acinetobacter baumannii, 4.45%; in the test with Escherichia coli, 15.26%; in the test on Klebsiella pneumoniae it was 20.82%; with Candida albicans it was 2.91%; with Cryptococcus neoformans, -0.3%.

As to `O=C(Nc1ccc(Cl)cc1)c1cc2c(cc1O)[nH]c1ccccc12`, the Inhibition in the test with Staphylococcus aureus is -1.15%; in the test on Acinetobacter baumannii, -12.34%; in the test on Escherichia coli, 2.48%; with Klebsiella pneumoniae, 13.56%; in the test with Candida albicans, 8.44%; in the test on Cryptococcus neoformans, -5.53%.

For `N#Cc1cnn(-c2cccc(Cl)c2)c1-n1cccc1`, the Inhibition with Staphylococcus aureus is 7.59%; in the test with Acinetobacter baumannii, -21.29%; in the test with Escherichia coli, 14.62%; in the test on Klebsiella pneumoniae it was 3.39%; in the test with Candida albicans, 9.39%; in the test on Cryptococcus neoformans, -16.73%.

For `COC(=O)C1=C(C)NC(C)=C(C(=O)OC)C(N2C(=O)CCC2=O)C1` (stereo not drawn), the Inhibition in the test on Staphylococcus aureus was 18.88%; with Acinetobacter baumannii, 6.44%; with Escherichia coli, 0.27%; with Klebsiella pneumoniae, 9.26%; in the test on Candida albicans, 2.3%; in the test on Cryptococcus neoformans, -2.75%.

As to `Cc1ccc(Nc2nc(Cl)nc3ncn(C)c23)c(C)c1`, the Inhibition with Staphylococcus aureus is 8%; in the test with Acinetobacter baumannii, 11.23%; in the test on Escherichia coli it was -0.86%; in the test on Klebsiella pneumoniae it was 14.74%; with Candida albicans it was 2.26%; in the test on Cryptococcus neoformans it was -7.52%.

For `O=[N+]([O-])C1C(c2ccccc2)C12c1ccccc1-c1ccccc12` (stereo not drawn), the Inhibition with Staphylococcus aureus is 1.75%; in the test on Acinetobacter baumannii, -9.94%; in the test on Escherichia coli, 13.79%; in the test with Klebsiella pneumoniae it was -4%; in the test with Candida albicans, -1.91%; in the test with Cryptococcus neoformans, -10.55%.

In the case of `CC(=O)OC1C=CCC2C(=O)c3cccc(O)c3C(O)C12` (stereo not drawn), the Inhibition in the test with Staphylococcus aureus is -1.42%; in the test with Acinetobacter baumannii, -10.27%; in the test on Escherichia coli, 6.95%; with Klebsiella pneumoniae it was 7.69%; in the test with Candida albicans it was 6.66%; in the test on Cryptococcus neoformans it was -16.38%.

Consider `NC(=O)c1ccc(/N=N/c2c(O)c3ccccc3[nH]c2=O)cc1`, for which the Inhibition with Staphylococcus aureus is 1.45%; in the test with Acinetobacter baumannii, 0.09%; with Escherichia coli it was 1.38%; in the test on Klebsiella pneumoniae it was 17.01%; with Candida albicans, 24%; with Cryptococcus neoformans, -1.63%.

With `Cc1cc(O)c(C(C)C)cc1NC(=O)Nc1cccc2ccccc12`, the Inhibition with Staphylococcus aureus was -3.74%; with Acinetobacter baumannii it was -15.42%; with Escherichia coli, 2.96%; with Klebsiella pneumoniae, 4.38%; in the test on Candida albicans, 8.57%; in the test on Cryptococcus neoformans, -2.63%.

Take `N#Cc1n[nH]c2nc[nH]c(=O)c12`: the Inhibition in the test on Staphylococcus aureus is 10.72%; in the test on Acinetobacter baumannii, -7.81%; in the test with Escherichia coli it was 9.33%; in the test on Klebsiella pneumoniae it was 13.07%; in the test on Candida albicans it was 0.58%; with Cryptococcus neoformans, -10.99%.

Usually Inhibition stands for the drop in the measured response relative to a control, in per cent.
